Five compounds from PubChem BioAssay can be followed below.

Calls of active or inactive are those of the source.

Experiment [1] in a line: probe aLefty2 binding to arrayed compounds – biochemical, biotinylated probe, 635/667 nm fluorescence, primary screen (AID 1094).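 Also: score merges spot fluorescence near 667 nm with spot signal-to-noise ratio.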 As to conditions: small-molecule microarray, higher = more signal.
In experiment [2] the test system is Noggin (protein binding on small-molecule microarray). Description: small molecules binding Noggin protein – biochemical, 635/667 nm fluorescence, primary screen (AID 1095).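 Also: score merges 667 nm feature fluorescence with signal to noise over triplicate slides.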 As to conditions: 635 nm fluorescence, higher = more signal.
Experiment [3] concerns the target Neurogenic locus notch homolog protein 3 (Homo sapiens) (UniProt Q9UM47). As to the kind of experiment: small molecules binding NOTCH3 protein – biochemical, 635/667 nm fluorescence, primary screen (AID 1096). As to conditions: small-molecule microarray, 635 nm fluorescence, higher = more signal.
A short description of experiment [4]: probe aEGFR binding to arrayed compounds – biochemical, biotinylated probe, 635/667 nm fluorescence, primary screen (AID 1097).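 Also: probe is a biotinylated anti-EGFR antibody binding compounds printed on slides; score combines fluorescence near 667 nm and signal to noise of each spot.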 As to conditions: small-molecule microarray, higher = more signal.
The test system of experiment [5] is Plasmodium falciparum Sir2 (PF13_0152, Sir2A). As to the kind of experiment: Plasmodium falciparum Sir2A binding compounds – biochemical, small-molecule microarray, 635 nm fluorescence, primary screen (AID 1098).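 Also: score merges spot fluorescence intensity with its signal-to-noise ratio.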 As to conditions: fluorescence 635 nm, higher = more signal.
The nature of experiment [6]: probe aDKK1 binding to arrayed compounds – biochemical, biotinylated probe, 635/667 nm fluorescence, primary screen (AID 1099).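 Also: score merges 667nm spot fluorescence with signal to noise across triplicate slides.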 As to conditions: small-molecule microarray, higher = more signal.
A short description of experiment [7]: probe aCHRDL2 binding to arrayed compounds – biochemical, biotinylated probe, 635/667 nm fluorescence, primary screen (AID 1100). As to conditions: small-molecule microarray, higher = more signal.
Experiment [8] is described as follows: change in splice reporter luminescence, either direction, cell-based, HEK293, spliceosome inhibition project, primary screen (AID 1101).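 Also: HEK293 cells carrying a splicing-competent luciferase reporter gene; test concentration not given here.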 As to conditions: HEK293 splicing luciferase reporter, 24 h, higher = more signal, called active from +8 up or from −8 down. On the technique in general: In a reporter assay the amount or activity of a reporter protein is the signal.

Experiment [9] deals with Fibroblast growth factor 10 (Homo sapiens) (UniProt O15520). As to the kind of experiment: compounds binding fibroblast growth factor 10 – biochemical, small-molecule microarray, 635 nm fluorescence, primary screen (AID 1102). As to conditions: FGF10 binding, fluorescence 635 nm, higher = more signal.
Fibroblast growth factor 10 (Homo sapiens), sequence (O15520 whole entry, looked up): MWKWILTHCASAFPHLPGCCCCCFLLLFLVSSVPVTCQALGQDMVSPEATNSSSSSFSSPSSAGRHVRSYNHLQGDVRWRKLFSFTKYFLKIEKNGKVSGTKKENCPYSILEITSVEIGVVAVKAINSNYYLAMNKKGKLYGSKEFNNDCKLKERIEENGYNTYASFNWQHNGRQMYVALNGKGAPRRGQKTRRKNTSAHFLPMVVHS
The test system of experiment [10] is glycogen synthase kinase-3 (GSK3A per assay name; protocol says GSK3B). Description: compounds binding glycogen synthase kinase-3 – biochemical, small-molecule microarray, 635 nm fluorescence, GSK3A, primary screen (AID 1103). Also: the record names both GSK3A and GSK3B. As to conditions: fluorescence 635 nm, higher = more signal.
Experiment [11] addresses Epidermal growth factor receptor (Homo sapiens) (UniProt P00533). As to the kind of experiment: compounds binding epidermal growth factor receptor – biochemical, small-molecule microarray, 635 nm fluorescence, primary screen (AID 1104).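 Also: score merges 667 nm emission intensity with spot signal to noise over triplicate slides.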 As to conditions: EGFR binding, higher = more signal.
For experiment [12], the target named is Follistatin-related protein 3 (Homo sapiens) (UniProt O95633). Description: compounds binding follistatin-related protein 3 – biochemical, small-molecule microarray, 635 nm fluorescence, primary screen (AID 1105).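 Also: score merges emission near 667 nm and signal to noise per printed spot across three slides.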 As to conditions: FSTL3 binding, higher = more signal.
Follistatin-related protein 3 (Homo sapiens), sequence (O95633 whole entry, looked up): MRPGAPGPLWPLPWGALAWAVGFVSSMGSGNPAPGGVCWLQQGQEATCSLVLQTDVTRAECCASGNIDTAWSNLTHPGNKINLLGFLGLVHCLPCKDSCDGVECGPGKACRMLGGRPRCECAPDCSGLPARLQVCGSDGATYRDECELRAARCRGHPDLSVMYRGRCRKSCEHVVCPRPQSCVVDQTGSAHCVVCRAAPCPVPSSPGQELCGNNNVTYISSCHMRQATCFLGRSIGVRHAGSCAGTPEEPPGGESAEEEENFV
Experiment [13] addresses Dickkopf-related protein 1 (Homo sapiens) (UniProt O94907). Description: small molecules binding DKK1 protein – biochemical, small-molecule microarray, 635 nm fluorescence scan, primary screen (AID 1106).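 Also: score merges emission near 667 nm with signal to noise over three replicate slides.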 As to conditions: higher = more signal.
Experiment [14] relates to Inhibin beta A chain (activin A). Description: small molecules binding activin A – biochemical, small-molecule microarray, 635 nm fluorescence scan, primary screen (AID 1107).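 Also: mouse activin A protein probed at 4.33 µg/mL on printed slides; score merges bound-protein fluorescence near 667 nm with spot signal-to-noise.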 As to conditions: INHBA, higher = more signal.
Experiment [15] concerns Human papillomavirus type 1a protein E7 (residues 44-93). As to the kind of experiment: small molecules binding HPV E7 44-93 – biochemical, small-molecule microarray, residues 44-93, 635 nm fluorescence, primary screen (AID 1108).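 Also: E7 fragment applied at 1 µg/mL in TBST for 1 h at 4 C; score combines spot fluorescence with its signal to noise ratio.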 As to conditions: fluorescence 635 nm, higher = more signal.
Experiment [16] can be described thus: hepatitis C replication reporter changes, two-sided – Huh7 cells, luciferase reporter, HCV replication inhibitor project, primary screen (AID 1109).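 Also: huh7 hepatoma cells harbouring a luciferase neomycin HCV replicon reporter; luciferase luminescence as measure of HCV replicon replication; test concentration not given here.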 As to conditions: Huh7 HCV replicon luciferase reporter, 48 h; higher = more signal.
The target in experiment [17] is Left-right determination factor 2 (Homo sapiens) (UniProt O00292). Description: small molecules binding LEFTY2 protein – biochemical, small-molecule microarray, 635 nm fluorescence scan, primary screen (AID 1110). As to conditions: higher = more signal.
Left-right determination factor 2 (Homo sapiens), sequence (O00292 whole entry, looked up): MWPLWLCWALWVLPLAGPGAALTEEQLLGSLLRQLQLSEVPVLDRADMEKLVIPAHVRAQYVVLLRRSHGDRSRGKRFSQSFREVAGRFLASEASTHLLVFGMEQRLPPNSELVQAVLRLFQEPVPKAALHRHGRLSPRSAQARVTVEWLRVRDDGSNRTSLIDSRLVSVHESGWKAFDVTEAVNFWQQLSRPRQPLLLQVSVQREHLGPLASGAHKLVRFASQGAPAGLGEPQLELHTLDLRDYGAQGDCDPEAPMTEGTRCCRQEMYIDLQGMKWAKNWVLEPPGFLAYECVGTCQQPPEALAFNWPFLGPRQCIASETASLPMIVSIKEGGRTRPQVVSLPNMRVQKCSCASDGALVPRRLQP
The target in experiment [18] is Calmodulin-1 (Homo sapiens) (UniProt P0DP23). As to the kind of experiment: small molecules binding calmodulin-1 with EGTA – biochemical, small-molecule microarray, Cy5-labelled CALM1, profiling panel (AID 1111).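 Also: labelled calmodulin applied in Tris saline Tween buffer holding calcium plus EGTA and DTT.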 As to conditions: Cy5-CALM1 binding fluorescence, higher = more signal.
The target is the same in experiment [19]. Description: small molecules binding Ca-loaded calmodulin-1 – biochemical, small-molecule microarray, Cy5-labelled CALM1, plus calcium, artefact control for SMM control-protein annotation, profiling panel (AID 1112).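 Also: score merges spot fluorescence with signal to noise from triplicate slides.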 As to conditions: Cy5-CALM1 binding fluorescence, higher = more signal.
The nature of experiment [20]: probe aWnt5a binding to arrayed compounds – biochemical, biotinylated probe, 635/667 nm fluorescence, primary screen (AID 1113).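 Also: score merges 667 nm fluorescence intensity with signal-to-noise per printed feature.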 As to conditions: small-molecule microarray, higher = more signal.

Dickkopf-related protein 1 (Homo sapiens), sequence (O94907 whole entry, looked up): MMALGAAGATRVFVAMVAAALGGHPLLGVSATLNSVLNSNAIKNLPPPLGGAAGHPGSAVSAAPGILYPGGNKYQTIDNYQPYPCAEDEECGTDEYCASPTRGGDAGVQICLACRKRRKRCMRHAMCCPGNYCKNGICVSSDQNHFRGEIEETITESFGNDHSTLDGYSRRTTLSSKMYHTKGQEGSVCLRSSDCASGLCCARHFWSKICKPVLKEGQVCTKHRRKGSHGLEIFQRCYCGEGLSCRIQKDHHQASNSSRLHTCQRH
Neurogenic locus notch homolog protein 3 (Homo sapiens), sequence (Q9UM47 whole entry, looked up): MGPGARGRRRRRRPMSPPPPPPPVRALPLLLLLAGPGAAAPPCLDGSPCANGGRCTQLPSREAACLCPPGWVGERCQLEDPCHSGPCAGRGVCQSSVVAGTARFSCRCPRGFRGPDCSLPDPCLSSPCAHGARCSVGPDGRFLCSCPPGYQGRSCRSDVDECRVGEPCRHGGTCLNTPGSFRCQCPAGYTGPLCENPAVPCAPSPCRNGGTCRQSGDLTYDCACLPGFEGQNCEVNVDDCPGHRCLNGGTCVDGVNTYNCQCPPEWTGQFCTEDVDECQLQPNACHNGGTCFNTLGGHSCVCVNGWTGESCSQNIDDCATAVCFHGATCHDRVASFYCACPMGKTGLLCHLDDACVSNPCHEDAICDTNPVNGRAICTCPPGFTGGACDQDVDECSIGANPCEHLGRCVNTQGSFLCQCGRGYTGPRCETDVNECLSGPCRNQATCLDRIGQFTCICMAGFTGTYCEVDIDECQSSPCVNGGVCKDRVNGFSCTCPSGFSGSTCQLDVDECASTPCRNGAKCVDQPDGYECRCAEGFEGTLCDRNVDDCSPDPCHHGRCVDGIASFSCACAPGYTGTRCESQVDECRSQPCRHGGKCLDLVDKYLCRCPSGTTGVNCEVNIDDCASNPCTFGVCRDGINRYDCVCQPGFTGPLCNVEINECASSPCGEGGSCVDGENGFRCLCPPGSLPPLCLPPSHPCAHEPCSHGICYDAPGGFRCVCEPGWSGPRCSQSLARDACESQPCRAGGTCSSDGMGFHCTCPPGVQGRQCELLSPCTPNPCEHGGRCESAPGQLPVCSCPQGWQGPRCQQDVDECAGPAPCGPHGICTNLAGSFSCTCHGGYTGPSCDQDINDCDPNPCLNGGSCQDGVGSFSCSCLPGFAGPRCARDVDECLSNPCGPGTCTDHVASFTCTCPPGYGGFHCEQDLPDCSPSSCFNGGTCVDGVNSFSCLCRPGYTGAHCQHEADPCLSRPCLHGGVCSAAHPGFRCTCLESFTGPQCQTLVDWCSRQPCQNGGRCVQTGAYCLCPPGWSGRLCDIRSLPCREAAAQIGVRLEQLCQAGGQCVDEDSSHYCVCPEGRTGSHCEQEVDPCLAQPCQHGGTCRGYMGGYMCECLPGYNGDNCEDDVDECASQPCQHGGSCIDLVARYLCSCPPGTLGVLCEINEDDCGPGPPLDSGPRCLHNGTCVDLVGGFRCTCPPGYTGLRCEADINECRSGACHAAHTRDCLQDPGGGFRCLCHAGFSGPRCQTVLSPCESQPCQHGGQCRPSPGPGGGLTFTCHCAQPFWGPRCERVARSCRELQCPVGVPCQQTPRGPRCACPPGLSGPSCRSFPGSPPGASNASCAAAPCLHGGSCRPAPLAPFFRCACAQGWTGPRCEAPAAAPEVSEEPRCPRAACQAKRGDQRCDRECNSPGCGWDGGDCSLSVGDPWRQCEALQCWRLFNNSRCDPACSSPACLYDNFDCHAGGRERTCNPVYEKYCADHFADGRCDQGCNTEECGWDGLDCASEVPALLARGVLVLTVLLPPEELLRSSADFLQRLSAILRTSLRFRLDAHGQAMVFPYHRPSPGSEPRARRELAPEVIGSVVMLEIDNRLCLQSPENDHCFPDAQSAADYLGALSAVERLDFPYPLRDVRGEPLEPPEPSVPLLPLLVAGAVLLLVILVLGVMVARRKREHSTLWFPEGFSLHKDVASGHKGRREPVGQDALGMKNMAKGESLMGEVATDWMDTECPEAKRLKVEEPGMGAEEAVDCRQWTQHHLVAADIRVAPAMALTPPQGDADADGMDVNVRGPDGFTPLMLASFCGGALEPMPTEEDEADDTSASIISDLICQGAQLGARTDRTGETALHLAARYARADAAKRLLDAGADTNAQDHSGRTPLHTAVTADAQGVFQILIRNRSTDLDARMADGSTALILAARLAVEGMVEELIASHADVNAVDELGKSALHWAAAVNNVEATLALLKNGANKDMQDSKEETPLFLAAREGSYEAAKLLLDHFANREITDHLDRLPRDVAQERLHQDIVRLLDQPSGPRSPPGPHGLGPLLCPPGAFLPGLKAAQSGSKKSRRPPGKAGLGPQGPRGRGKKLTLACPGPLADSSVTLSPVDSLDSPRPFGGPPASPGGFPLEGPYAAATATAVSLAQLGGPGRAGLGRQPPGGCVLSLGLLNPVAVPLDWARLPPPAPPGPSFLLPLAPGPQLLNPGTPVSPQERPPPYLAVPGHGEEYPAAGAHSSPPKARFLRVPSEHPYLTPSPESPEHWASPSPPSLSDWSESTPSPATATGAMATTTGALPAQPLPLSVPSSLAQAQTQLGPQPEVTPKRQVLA
Epidermal growth factor receptor (Homo sapiens), sequence (P00533 whole entry, looked up): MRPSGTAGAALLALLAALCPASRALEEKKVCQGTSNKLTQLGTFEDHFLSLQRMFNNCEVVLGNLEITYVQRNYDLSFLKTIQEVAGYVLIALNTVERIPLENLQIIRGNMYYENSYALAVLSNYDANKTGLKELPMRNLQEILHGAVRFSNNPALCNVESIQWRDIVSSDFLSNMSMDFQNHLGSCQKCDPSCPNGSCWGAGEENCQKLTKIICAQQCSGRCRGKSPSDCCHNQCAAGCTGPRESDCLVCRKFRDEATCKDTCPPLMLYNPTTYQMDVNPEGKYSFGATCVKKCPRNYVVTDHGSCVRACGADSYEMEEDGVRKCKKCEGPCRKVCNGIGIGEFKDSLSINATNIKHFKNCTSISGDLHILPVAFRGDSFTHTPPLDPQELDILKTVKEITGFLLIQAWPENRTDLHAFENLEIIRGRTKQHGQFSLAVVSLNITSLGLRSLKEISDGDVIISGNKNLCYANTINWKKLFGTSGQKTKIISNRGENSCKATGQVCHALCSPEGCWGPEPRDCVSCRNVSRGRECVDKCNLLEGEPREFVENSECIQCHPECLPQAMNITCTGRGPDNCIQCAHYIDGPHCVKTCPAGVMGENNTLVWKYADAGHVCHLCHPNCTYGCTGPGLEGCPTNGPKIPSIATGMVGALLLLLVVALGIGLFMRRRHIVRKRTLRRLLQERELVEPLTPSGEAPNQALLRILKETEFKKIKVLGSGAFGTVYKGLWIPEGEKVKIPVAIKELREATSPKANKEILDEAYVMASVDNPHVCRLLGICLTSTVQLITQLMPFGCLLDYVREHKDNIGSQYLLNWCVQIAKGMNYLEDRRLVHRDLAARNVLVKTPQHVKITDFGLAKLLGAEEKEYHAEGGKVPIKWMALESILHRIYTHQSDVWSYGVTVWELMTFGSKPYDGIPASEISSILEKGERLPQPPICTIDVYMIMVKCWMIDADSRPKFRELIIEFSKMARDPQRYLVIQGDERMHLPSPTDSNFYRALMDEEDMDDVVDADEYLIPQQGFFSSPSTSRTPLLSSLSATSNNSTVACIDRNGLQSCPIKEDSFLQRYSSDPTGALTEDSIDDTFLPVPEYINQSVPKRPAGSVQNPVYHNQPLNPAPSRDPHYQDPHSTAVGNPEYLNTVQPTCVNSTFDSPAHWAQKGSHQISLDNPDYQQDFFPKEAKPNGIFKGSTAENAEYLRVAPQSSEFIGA

For the compound `COc1ccc([Si](C)(C)[C@@H]2[C@@H](CCn3cc(CCO)nn3)O[C@]3(C(=O)N(Cc4ccc(N5C(=O)c6cccc7cccc5c67)cc4)c4ccccc43)[C@H]2C)cc1`, the composite z-score in experiment [1] is -0.0564; in [2], 0.376; in experiment [3], 0.802; in experiment [4] it was -0.0138; in experiment [5] it was 0.831; in [6], 0.134. In addition, the composite z-score was determined as 0.207 in experiment [7]; 0.266 in experiment [9]; 0.0923 in experiment [10]; 0.248 in experiment [11]; 0.334 in [12]; 0.258 in experiment [13]. Also, the composite z-score was 0.581 in experiment [14]; 0.119 in experiment [15]; 0.316 in [17]; 1.22 in experiment [18]; 0.863 in experiment [19]; -0.0459 in experiment [20]. The z-score was -2.39 (inactive) in [8] and -5.16 in experiment [16].

With `C=CCN1C(=O)[C@]2(O[C@H](CCn3cc([C@H](O)c4ccccc4)nn3)[C@@H]([Si](C)(C)c3ccc(OC)cc3)[C@@H]2C)c2cc(N3CCOC3=O)ccc21`, the composite z-score in experiment [1] is -0.23; in experiment [2], -0.394; in experiment [3], -0.583; in experiment [4], -0.232; in experiment [5], 0.147; in [6], -0.228. In addition, the composite z-score in experiment [7] was 0.0778; in experiment [9], -0.57; in experiment [10], 0.387; in experiment [11] it was -0.754; in [12] it was -0.577; in experiment [13], -0.272. In addition, the composite z-score in experiment [14] is 0.147; in experiment [15], 0.724; in experiment [17], -0.69; in [18] it was -0.169; in [19], -0.367; in experiment [20], -0.16. The figures for the z-score in [8] and in experiment [16] were -2.35 (inactive) and -3.64, respectively.

For `CC(C)CNC(=O)[C@@H]1c2ccccc2C(=O)N(Cc2ccc(OC(F)(F)F)cc2)[C@H]1c1ccc(CO)cc1`, the composite z-score is -0.0329 in experiment [1]; 1.3 in [2]; 1.04 in experiment [3]; 0.0378 in experiment [4]; 1.46 in [5]; 0.799 in experiment [6]. Further, the composite z-score in [7] was found to be 0.922; in experiment [9], 0.64; in [10], 1.28; in experiment [11], 0.346; in [12], 1.26; in experiment [13], 0.407. For the same compound, the composite z-score in [14] is 0.254; in experiment [15], -0.491; in [17], 0.569; in [18] it was 0.986; in [19], -0.614; in experiment [20] it was 0.0519. Moreover, the z-score was -0.787 (inactive) in experiment [8] and -0.913 in [16].

As to `C=C(COC)/C(=C/C[C@H](OC(C)=O)c1ccc(CO)o1)c1cnc2ccccc2c1`, the composite z-score is -0.0208 in experiment [1]; 1.55 in [2]; 1.04 in [3]; -0.0616 in experiment [4]; 1.05 in experiment [5]; 0.0967 in experiment [6]. Also, the composite z-score came out at 0.131 in experiment [7]; 0.979 in [9]; 1.29 in [10]; 0.477 in [11]; 1.48 in experiment [12]; 0.639 in [13]. The composite z-score in [14] was 1.61; in experiment [15] it was 0.729; in [17] it was 0.149; in [18], 0.143; in experiment [19], -0.387; in experiment [20], -0.0445. Further, the figures for the z-score in experiment [8] and in experiment [16] were -1.03 (inactive) and -1.18, respectively.

For the compound `O=C(O)[C@H]1C[C@H]2C(=O)NCC(=O)N2[C@H]1c1cccc(OCCO)c1`, the composite z-score was 0.0889 in [1]; 0.0133 in [2]; 0.446 in [3]; 0.108 in experiment [4]; 1.69 in experiment [5]; 0.809 in [6]. For the same compound, the composite z-score in experiment [7] came out at 0.725; in experiment [9], 0.082; in [10], 0.444; in [11] it was 0.0343; in experiment [12] it was 0.778; in experiment [13], 0.552. Further, the composite z-score in experiment [14] is 1.5; in experiment [15], 0.22; in [17] it was -0.166; in experiment [18], 0.338; in experiment [19], 0.921; in experiment [20], 0.291. Further, the results for the z-score in [8] and in experiment [16] were -0.387 (inactive) and 3.1, respectively.
